Experimental data: PubChem BioAssay (NCATS)
Inconclusive results are not listed. Activity calls are given as the source filed them. Unless noted, the call rests on the fitted dose curve; in most records, active means well fitted curve in the direction sought with a large enough effect; inconclusive means small, poorly fitted or top-dose-only effect, or another doubt; inactive means no such curve, though single readings can be large; an effect the other way counts as inactive or inconclusive.

Tests used:
[1] = qHTS for differential inhibitors of proliferation of Plasmodium falciparum line HB3 (AID 1886); details: Potency: Plasmodium falciparum HB3 proliferation inhibition;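 further: parasites grown with compound for 72 h before SYBR Green readout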; further: potency means the concentration at half of the fitted maximal effect
[2] = biological target: Ferritin light chain (Equus caballus) (UniProt P02791); assay: qHTS Validation Assay for Identification of Novel General Anesthetics (AID 2323); further: series mostly up to about 77 µM
Summary of the method: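 10 uM horse-spleen apoferritin + 1-AMA (50% saturated, PBS); cpd pin-transferred, 10 min RT. Ex 380/Em 535 nm endpoint. Activity normalized between free 1-AMA and 1-AMA/apoferritin; 4-parameter Hill fit of concentration-response.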

[3] = biological target: ATP-dependent DNA helicase Q1 (Homo sapiens) (UniProt P46063); assay: qHTS Validation Assay for Inhibitors of RecQ-Like Dna Helicase 1 (RECQ1) (AID 2353); further: potency means the concentration at half of the fitted maximal effect
Summary of the method: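 RECQ1T1 50 nM; forked duplex (20 bp + 30-nt ss tails) 200 nM, ATP 2 mM final; pH 8.0, 2 mM MgCl2, 2.5 ug/ml poly(dI-dC); 15 min compound preincubation; discontinuous kinetic read over 2 h at RT.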

[4] = Cytometric Cell-Based qHTS for Inhibitors of the mTORC1 Signaling Pathway in MEF (Tsc2-/-, p53-/-) Cells (AID 2660);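 further: Tsc2 and p53 null MEFs carrying empty vector with compound for 24 h; percent of cells above a phospho-rpS6 to PI ratio cutoff in each well; series mostly up to about 38 µM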
Summary of the method: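 Immunofluorescence qHTS of rpS6 Ser235/236 phosphorylation: MEFs (Tsc2-/-, p53-/-) treated 24 h, 37 C, in DMEM + 10% FBS. Alexa-488 signal normalized to PI count, referenced to rapamycin (7.5 nM) and DMSO; PI cell number recorded for viability.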

[5] = High Content Imaging Cell-Based qHTS for Inhibitors of the mTORC1 Signaling Pathway in MEF (Tsc2-/-, p53-/-) Cells (AID 2666);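 further: percent of cells scored positive for phospho-rpS6 Ser235/236 immunostaining by imaging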
Summary of the method: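 Inhibition of rpS6 phosphorylation is measured by immunofluorescence imaging in empty-vector Tsc2-/-, p53-/- mouse embryonic fibroblasts after 24 hrs compound exposure at 37 degree Celsius. Results are reported as % positive cells per well.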

[6] = High Content Imaging Cell-Based qHTS for Inhibitors of the mTORC1 Signaling Pathway in MEF Cells (AID 2667);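 further: Tsc2-/- p53-/- MEFs stably re-expressing wild-type Tsc2 exposed 24 h; series mostly up to about 38 µM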
Summary of the method: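 Fixed-cell imaging of phospho-S6 (Ser235/236, Alexa-488) after 24 hrs of compound treatment at 37 degree Celsius. Signal was normalized to Hoechst, and thresholds from the highest and lowest wells split cells into % active versus % non-active.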

[7] = qHTS Assay for Modulators of Human Peripheral Myelin Protein 22 (PMP22) Expression/Activity (AID 1967; active means well fitted curve in the direction sought with a large enough effect in the signal ratio; the % refers to the signal ratio)
Summary of the method: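 Mouse MSC80 Schwann line, Pmp22 promoter–CBG68 reporter, EF-alpha–CBR internal control. 24h compound exposure, 37 °C/5% CO2, DMEM + 10% FBS. Readout: corrected green/red luminescence ratio, normalized to untreated cells; concentration-response curves fitted and classified.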

[8] = Cytometry Cell-Based qHTS for Inhibitors of the mTORC1 Signaling Pathway in MEF cells (AID 2668);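 further: Tsc2-/- p53-/- mouse embryonic fibroblasts stably re-expressing wild-type Tsc2; percent cells positive for phospho-rpS6 Ser235/236 relative to propidium iodide stain; series mostly up to about 38 µM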
Summary of the method: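 Read-out: phospho-rpS6 Ser235/236 immunofluorescence normalized to propidium iodide intensity, scored as % active cells against a rapamycin (7.5 nM) threshold. Cells: Tsc2-/-, p53-/- MEFs stably expressing WT Tsc2, compound-treated 24 hrs at 37 degree Celsius.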

[9] = biological target: RecQ-like DNA helicase BLM (Homo sapiens) (UniProt P54132); assay: qHTS Validation Assay for Inhibitors of Bloom's syndrome helicase (BLM) (AID 2364)
Summary of the method: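 BLM 50 nM in 25 mM Tris-HCl pH 8.0, 5 mM NaCl, 2 mM MgCl2, 1 mM DTT, 0.01% Tween-20, 2.5 ug/ml poly(dI-dC); 15 min cpd preinc, RT. Start: 200 nM forked DNA + 2 mM ATP (final). TAMRA read, 2 reads 2 h apart.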

[10] = qHTS Assay for Identification of Small Molecule Inducers of Hypoxia Response (AID 2120; active means well fitted curve in the direction sought with a large enough effect in the signal ratio, with a control signal flat, not every such curve was filed as active; the % refers to the signal ratio)
Summary of the method: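 Read-out: CCF4 FRET emission ratio 460nm/530nm (excitation 405nm), converted to %Activity, with AC50 fitted across a compound titration. ME-180 cells carried an HRE-driven beta-lactamase reporter; compound exposure 17 h, 37 degrees C.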

Measured: Potency

Chain of Ferritin light chain (Equus caballus) (P02791 2-175 limits assumed): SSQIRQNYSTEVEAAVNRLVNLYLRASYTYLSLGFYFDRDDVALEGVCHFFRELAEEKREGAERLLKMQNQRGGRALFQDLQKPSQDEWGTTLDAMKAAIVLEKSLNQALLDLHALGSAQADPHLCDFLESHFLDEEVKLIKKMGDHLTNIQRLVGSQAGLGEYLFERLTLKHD
Chain of ATP-dependent DNA helicase Q1 (Homo sapiens) (P46063 whole entry, looked up): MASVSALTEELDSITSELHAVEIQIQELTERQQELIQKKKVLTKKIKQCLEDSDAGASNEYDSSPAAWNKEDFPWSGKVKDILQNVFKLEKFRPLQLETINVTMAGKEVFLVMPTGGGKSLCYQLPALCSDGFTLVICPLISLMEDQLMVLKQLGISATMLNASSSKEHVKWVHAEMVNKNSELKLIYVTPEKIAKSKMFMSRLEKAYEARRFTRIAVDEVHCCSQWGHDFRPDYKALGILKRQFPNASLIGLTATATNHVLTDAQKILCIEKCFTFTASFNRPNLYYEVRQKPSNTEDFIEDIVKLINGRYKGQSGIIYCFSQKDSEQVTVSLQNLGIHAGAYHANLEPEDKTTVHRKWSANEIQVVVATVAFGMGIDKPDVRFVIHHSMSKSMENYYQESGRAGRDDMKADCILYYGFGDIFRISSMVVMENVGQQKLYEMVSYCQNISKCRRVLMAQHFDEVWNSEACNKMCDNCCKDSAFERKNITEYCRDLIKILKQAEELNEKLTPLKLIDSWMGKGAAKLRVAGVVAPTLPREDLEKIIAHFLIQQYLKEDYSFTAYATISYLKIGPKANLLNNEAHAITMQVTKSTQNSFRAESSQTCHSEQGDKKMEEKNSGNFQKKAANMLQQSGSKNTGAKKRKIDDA
Chain of RecQ-like DNA helicase BLM (Homo sapiens) (P54132 whole entry, looked up): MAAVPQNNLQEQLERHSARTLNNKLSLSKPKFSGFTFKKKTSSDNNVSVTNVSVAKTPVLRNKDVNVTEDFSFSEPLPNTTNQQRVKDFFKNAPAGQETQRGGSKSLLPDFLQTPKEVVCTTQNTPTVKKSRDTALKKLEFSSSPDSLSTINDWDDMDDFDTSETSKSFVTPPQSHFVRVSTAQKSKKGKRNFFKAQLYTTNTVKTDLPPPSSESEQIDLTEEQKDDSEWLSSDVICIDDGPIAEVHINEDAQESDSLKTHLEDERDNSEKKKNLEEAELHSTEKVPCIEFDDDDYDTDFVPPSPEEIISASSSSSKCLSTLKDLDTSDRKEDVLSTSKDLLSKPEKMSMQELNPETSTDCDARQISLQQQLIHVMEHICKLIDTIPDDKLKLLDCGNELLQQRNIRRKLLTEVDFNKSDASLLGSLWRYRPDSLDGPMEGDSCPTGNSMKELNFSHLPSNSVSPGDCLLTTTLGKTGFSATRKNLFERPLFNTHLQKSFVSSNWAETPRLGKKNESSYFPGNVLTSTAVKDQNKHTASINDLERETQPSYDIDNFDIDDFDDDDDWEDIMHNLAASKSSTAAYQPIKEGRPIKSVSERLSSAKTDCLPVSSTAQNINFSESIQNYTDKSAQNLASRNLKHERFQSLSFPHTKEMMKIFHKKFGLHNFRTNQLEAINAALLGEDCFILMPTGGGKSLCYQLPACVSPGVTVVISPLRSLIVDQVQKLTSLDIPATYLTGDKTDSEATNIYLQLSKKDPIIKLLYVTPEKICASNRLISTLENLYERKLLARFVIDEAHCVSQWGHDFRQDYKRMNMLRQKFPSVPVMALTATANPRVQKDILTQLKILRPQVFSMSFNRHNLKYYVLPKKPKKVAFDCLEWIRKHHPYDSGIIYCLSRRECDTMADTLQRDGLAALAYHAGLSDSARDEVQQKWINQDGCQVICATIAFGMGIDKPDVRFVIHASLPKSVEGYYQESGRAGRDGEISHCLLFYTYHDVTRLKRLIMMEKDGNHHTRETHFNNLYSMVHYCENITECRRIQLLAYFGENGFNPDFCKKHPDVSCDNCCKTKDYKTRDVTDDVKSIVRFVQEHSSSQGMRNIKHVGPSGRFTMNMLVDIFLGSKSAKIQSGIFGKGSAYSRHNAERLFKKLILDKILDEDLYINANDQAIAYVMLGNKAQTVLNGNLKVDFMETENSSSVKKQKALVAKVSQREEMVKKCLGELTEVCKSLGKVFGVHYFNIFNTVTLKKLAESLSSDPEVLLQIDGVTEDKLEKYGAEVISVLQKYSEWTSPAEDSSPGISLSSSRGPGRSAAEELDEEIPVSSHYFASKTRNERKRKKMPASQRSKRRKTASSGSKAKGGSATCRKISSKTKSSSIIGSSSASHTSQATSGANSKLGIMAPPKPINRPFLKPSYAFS

CCN1CCc2nc(N)oc2CC1
inactive: [1] | [2] | [3] | [4] | [5] | [6]

CN(C)CCCN1c2ccccc2Sc2ccccc21
active: [1] 10 µM
inactive: [2] | [3] | [4] | [5]

CCN(CC)CCNC(=O)c1cc(S(C)(=O)=O)ccc1OC
inactive: [1] | [2] | [3] | [4] | [5]

Nc1ncn([C@@H]2O[C@H](CO)[C@@H](O)[C@H]2O)c(=O)n1
inactive: [1]

CNCCC(Oc1ccccc1OC)c1ccccc1 (stereo not given)
inactive: [1] | [2] | [3] | [4] | [5] | [6]

Cc1ccc(S(=O)(=O)NC(=O)NN2CCCCCC2)cc1
inactive: [1] | [7] | [2] | [4] | [6] | [8]

C#CCN(C)CCCOc1ccc(Cl)cc1Cl
inactive: [1] | [7] | [4] | [5] | [6] | [8]

CCc1c(C)[nH]c2c1C(=O)C(CN1CCOCC1)CC2 (stereo not given)
inactive: [1] | [2] | [3] | [4] | [5] | [6]

Cc1nc2c([nH]1)c(=O)n(C)c(=O)n2Cc1ccco1
inactive: [1] | [2] | [3] | [4] | [5]

N[C@@H](COP(=O)(O)O)C(=O)O
not listed: [9] | [10]
inactive: all other assays above

Cc1ccc(=O)n(-c2ccccc2)c1
inactive: [1] | [2] | [3] | [4] | [5] | [6]

CCCCNC(=O)NS(=O)(=O)c1ccc(C)cc1
inactive: [1] | [7] | [9] | [4] | [5]

C[N+](C)(C)CCOC(=O)CCC(=O)OCC[N+](C)(C)C
not listed: [7] | [9] | [10]
inactive: all other assays above

CN=C(NC#N)NCCSCc1nc[nH]c1C
not listed: [7] | [9]
inactive: all other assays above

CC(=O)OC(C)C[N+](C)(C)C (stereo not given)
inactive: [1] | [7] | [2] | [3] | [4] | [8]

COCCc1ccc(OCC(O)CNC(C)C)cc1 (stereo not given)
not listed: [7] | [9] | [10]
inactive: all other assays above

O=c1[nH]c(=O)n([C@H]2C[C@H](O)[C@@H](CO)O2)cc1Br
inactive: [1] | [2] | [3] | [4] | [5] | [6]

NS(=O)(=O)c1cc2c(cc1Cl)NC(C1CC3C=CC1C3)NS2(=O)=O (stereo not given)
active: [3] 11.2 µM
not listed: [2] | [9] | [10]
inactive: all other assays above

CCNC(=O)N1CCN(CCCC(c2ccc(F)cc2)c2ccc(F)cc2)CC1
active: [1] 1.12 µM
inactive: [2] | [3] | [4] | [5]

O=C(O)CP(=O)(O)O
inactive: [1] | [7] | [3] | [4] | [8]

CN(C)CCCN1c2ccccc2Sc2ccc(C(F)(F)F)cc21
active: [1] 10 µM
inactive: [2] | [3] | [4]

CC(C(=O)O)c1ccc(CC2CCCC2=O)cc1 (stereo not given)
inactive: [1] | [7] | [4] | [6]

COc1cc(C(=O)OCCCN2CCCN(CCCOC(=O)c3cc(OC)c(OC)c(OC)c3)CC2)cc(OC)c1OC
active: [1] 8.91 µM
inactive: [2] | [3] | [4]

O=C1NCN(c2ccccc2)C12CCN(CCCC(c1ccc(F)cc1)c1ccc(F)cc1)CC2
active: [1] 7.08 µM
inactive: [2] | [3]

c1ccc2c(c1)CCCC2C1=NCCN1 (stereo not given)
not listed: [2] | [9] | [10]
inactive: all other assays above

O=C(O)CN(CCOCCOCCN(CC(=O)O)CC(=O)O)CC(=O)O
not listed: [7] | [9] | [10]
inactive: all other assays above

CC(C)NCC(O)c1cc(O)cc(O)c1 (stereo not given)
not listed: [9] | [10]
inactive: all other assays above

CCN(CC)CC(=O)Nc1c(C)cccc1C
not listed: [8] | [9] | [10]
inactive: all other assays above

CCCNC(C)C(=O)Nc1ccccc1C (stereo not given)
inactive: [1] | [2] | [3] | [4] | [5] | [6]

OCCN1CCN(CC/C=C2/c3ccccc3Sc3ccc(C(F)(F)F)cc32)CC1
active: [1] 5.01 µM
inactive: [2] | [3] | [9]

CCN(Cc1ccncc1)C(=O)C(CO)c1ccccc1 (stereo not given)
inactive: [1] | [7] | [2] | [3] | [4]
